# Where “and” joins values, the source holds several entries; their conditions need not be identical. Equal values may be shown once. Records with an inconclusive call do not appear. Entries that show only a call come without a potency. Calls of active or inactive are those of the source. Calls follow the shape of the dose curve; as a rule, active = well fitted cell-killing curve with a large enough effect; inconclusive = small, poorly fitted or top-dose-only effect; inactive = flat fitted curve, though single readings scatter.
# Assays:
# [1] = Cell Viability - LYMP2-009 (AID 968); also: nearly all actives have a fitted effect of over 55% in size
# [2] = Cell Viability - LYMP2-011 (AID 969); also: nearly all actives have a fitted effect of over 60% in size
# Method in brief: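 Luminescent ATP read-out (CellTiter-Glo, 30 min RT) after 24 hr compound exposure at 37 C in human lymphoblastoid cells, 2500 cells/well. Decreasing ATP indicates cytotoxicity; AC50 from standard Hill fit.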
# [3] = Cell Viability - LYMP2-013 (AID 970); also: nearly all actives have a fitted effect of over 55% in size
# Method in brief: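 CellTiter-Glo luminescence (cellular ATP) read after 30 min at RT. Cells: human lymphoblastoid line, 2500/well, 24 hr compound exposure at 37 C. Tetraoctylammonium bromide positive control; AC50 via standard Hill fit of qHTS titrations.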
# [4] = Cell Viability - LYMP2-015 (AID 971); also: nearly all actives have a fitted effect of over 55% in size
# Method in brief: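 qHTS cytotoxicity: 2500 cells/well, 5 hr 37 C, compound 24 hr 37 C, CellTiter-Glo 30 min RT, luminescence. Loss of ATP = toxicity; AC50 via standard Hill fit.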
# [5] = Cell Viability - LYMP2-017 (AID 972); also: nearly all actives have a fitted effect of over 55% in size
# Method in brief: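 Luminescent ATP read-out (CellTiter-Glo, 30 min RT) reports viable cell number. Cells: human lymphoblastoid line, 2500 per well, 5 hr preincubation, 24 hr compound exposure at 37 C. AC50 is derived from qHTS concentration-response data using the standard Hill model.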
# [6] = Cell Viability - LYMP2-019 (AID 973); also: nearly all actives have a fitted effect of over 55% in size
# Method in brief: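 qHTS, 1536-well; 2500 cells/well; 5 hr pre-incubation, 24 hr compound exposure, 37 C; CellTiter-Glo added, 30 min RT; luminescence read; AC50 via standard Hill equation.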
# [7] = Cell Viability - LYMP2-021 (AID 974)
# Method in brief: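 ATP luminescence (CellTiter-Glo, 30 min RT) after 24 h compound exposure at 37 C; 2500 human lymphoblastoid cells/well, 5 h settle beforehand. Cytotoxicity = concentration-dependent ATP drop, AC50 by Hill fit.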
# [8] = Cell Viability - LYMP2-023 (AID 975); also: nearly all actives have a fitted effect of over 55% in size
# Method in brief: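 CellTiter-Glo luminescence after 30 min at room temperature; decrease in intracellular ATP reflects toxicity. Cells: human lymphoblastoid line, 2500/well, 24 hr compound exposure at 37 C. AC50 fitted to standard Hill equation from concentration-response.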
# [9] = Cell Viability - LYMP2-025 (AID 976)
# Method in brief: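 CellTiter-Glo luminescence (cellular ATP) after 24 h compound exposure at 37 C; LYMP2-025 human lymphoblastoid cells, 2500/well, complete medium. Tetraoctylammonium bromide positive control. AC50 by Hill equation fit of qHTS concentration-response.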
# [10] = Cell Viability - LYMP2-002 (AID 977)
# Method in brief: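 Human lymphoblastoid cells, 2500/well, complete medium; 5 h 37 C settle; compound 24 h 37 C; CellTiter-Glo, 30 min RT; luminescence. Decrease in ATP = cytotoxicity; AC50 via Hill equation.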
# [11] = Cell Viability - LYMP2-006 (AID 978); also: nearly all actives have a fitted effect of over 60% in size
# Method in brief: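 Potency values are Hill-fit AC50s for decreases in intracellular ATP (CellTiter-Glo luminescence). LYMP2-006 lymphoblastoid cells, 2500 per well, were exposed to compound in complete culture medium for 24 hr at 37 C.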
# [12] = Cell Viability - LYMP2-007 (AID 979);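 also: cells exposed to compound for 24 h before reading; nearly all actives have a fitted effect of over 60% in size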
# Method in brief: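 qHTS cytotoxicity: 2500 cells/well, 5 hr 37 C settle, compound 24 hr 37 C, CellTiter-Glo 30 min RT, luminescence. Decrease in ATP = toxicity. AC50 by standard Hill equation; tetraoctylammonium bromide positive control.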
# [13] = Cell Viability - LYMP2-008 (AID 980); also: nearly all actives have a fitted effect of over 60% in size
# Method in brief: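 Luminescent ATP read-out (CellTiter-Glo, 30 min RT) after 24 hr compound exposure at 37 C of human lymphoblastoid cells in complete medium. Decrease in ATP taken as cytotoxicity; AC50 derived by standard Hill fit of qHTS concentration-response data.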
# [14] = Cell Viability - LYMP2-010 (AID 981); also: nearly all actives have a fitted effect of over 55% in size
# Method in brief: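 qHTS cytotoxicity, 1536-well: 2500 cells/well, 5 hr settle, 24 hr compound at 37 C, CellTiter-Glo 30 min RT, luminescence read. Decrease in ATP = toxicity; AC50 via standard Hill equation. Positive control tetraoctylammonium bromide.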
# [15] = Cell Viability - LYMP2-012 (AID 982)
# [16] = Cell Viability - LYMP2-014 (AID 983); also: nearly all actives have a fitted effect of over 50% in size
# Method in brief: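 2500 cells/well, 5 hr 37 C; cpd 24 hr 37 C, complete medium; CellTiter-Glo 30 min RT, luminescence; ATP loss = toxicity; AC50 via Hill eqn; tetraoctylammonium bromide positive control.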
# [17] = Cell Viability - LYMP2-016 (AID 984); also: nearly all actives have a fitted effect of over 55% in size
# Method in brief: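 Cytotoxicity was scored by luminescent ATP content (CellTiter-Glo) after 24 h compound exposure at 37 C of a human lymphoblastoid line at 2500 cells/well. Concentration-response data were fitted to the Hill equation for AC50.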
# [18] = Cell Viability - LYMP2-018 (AID 985); also: nearly all actives have a fitted effect of over 50% in size
# Method in brief: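 2500 cells/well; 5 hr 37 C; cmpd 24 hr 37 C, complete medium; CellTiter-Glo 30 min RT; luminescence. Tetraoctylammonium bromide positive control. AC50 via Hill fit.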
# [19] = Cell Viability - LYMP2-020 (AID 986); also: nearly all actives have a fitted effect of over 55% in size
# Method in brief: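 qHTS, 2500 cells/well; 5 hr then 24 hr compound exposure, 37 C; CellTiter-Glo luminescence after 30 min RT; ATP decrease taken as cytotoxicity; AC50 via Hill equation; tetraoctylammonium bromide positive control.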
# [20] = Cell Viability - LYMP2-022 (AID 987); also: nearly all actives have a fitted effect of over 55% in size
# Method in brief: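 Luminescent ATP read-out (CellTiter-Glo, 30 min, RT) after 24 hr, 37 C compound exposure of 2500 human lymphoblastoid cells/well in complete medium. Cytotoxicity taken as concentration-dependent ATP loss; AC50 from standard Hill equation.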
# Potency is read from the fitted curve at half-maximal effect.
SMILES,Potency [1],Potency [2],Potency [3],Potency [4],Potency [5],Potency [6],Potency [7],Potency [8],Potency [9],Potency [10],Potency [11],Potency [12],Potency [13],Potency [14],Potency [15],Potency [16],Potency [17],Potency [18],Potency [19],Potency [20]
NNC(N)=O,inactive,inactive,inactive,inactive,inactive,inactive,inactive,inactive,inactive,inactive,inactive,inactive,inactive,inactive,inactive,inactive,inactive,inactive,inactive,inactive
CCCCCCCCOC(=O)c1ccccc1C(=O)OCCCCCCCC,inactive,inactive,inactive,inactive,inactive,inactive,inactive,inactive,inactive,inactive,inactive,inactive,inactive,inactive,inactive,inactive,inactive,inactive,inactive,inactive
CC(C)CCON=O,inactive,inactive,inactive,inactive,inactive,inactive,inactive,inactive,inactive,inactive,inactive,inactive,inactive,inactive,inactive,inactive,inactive,inactive,inactive,inactive
[Cl-].[Cl-].[Hg+2],10 µM (active),12.6 µM (active),5.01 µM (active),12.6 µM (active),1 µM (active),10 µM (active),1.58 µM (active),10 µM (active),15.8 µM (active),20 µM (active),15.8 µM (active),6.31 µM (active),,0.316 µM (active),,12.6 µM (active),,5.01 µM (active),3.16 µM (active),
S=C=S,inactive,inactive,inactive,inactive,inactive,inactive,inactive,inactive,inactive,inactive,inactive,inactive,inactive,inactive,inactive,inactive,inactive,inactive,inactive,inactive
ClCC1CO1 (stereo not given),,inactive,inactive,inactive,inactive,inactive,inactive,inactive,inactive,inactive,inactive,inactive,inactive,inactive,inactive,,inactive,,inactive,
C[C@H]1CC[C@@H]2[C@@H](C)[C@H]3[C@H](C[C@H]4[C@@H]5CC=C6CC(O[C@@H]7O[C@H](CO)[C@H](O)[C@H](O[C@@H]8O[C@H](CO)[C@@H](O)[C@H](O)[C@H]8O)[C@H]7O[C@H]7O[C@@H](C)[C@H](O)[C@@H](O)[C@H]7O)CC[C@]6(C)[C@H]5CC[C@]34C)N2C1 (stereo not given in full),39.8 µM (active),39.8 µM (active),39.8 µM (active),,50.1 µM (active),39.8 µM (active),50.1 µM (active),39.8 µM (active),39.8 µM (active),50.1 µM (active),,50.1 µM (active),50.1 µM (active),39.8 µM (active),31.6 µM (active),50.1 µM (active),,,,
O=[N+]([O-])c1ccc(F)c([N+](=O)[O-])c1,inactive,,,,,inactive,,,inactive,inactive,inactive,,,,inactive,inactive,inactive,,inactive,
[O]=[Cr](=[O])([OH])[O][Cr](=[O])(=[O])[OH],10 µM (active) and 6.31 µM (active),10 µM (active) and 12.6 µM (active) and 7.94 µM (active),15.8 µM (active) and 10 µM (active),10 µM (active),12.6 µM (active),12.6 µM (active) and 10 µM (active),12.6 µM (active) and 10 µM (active),12.6 µM (active) and 10 µM (active),15.8 µM (active) and 12.6 µM (active),12.6 µM (active) and 15.8 µM (active) and 10 µM (active),12.6 µM (active) and 15.8 µM (active) and 10 µM (active),10 µM (active) and 12.6 µM (active) and 7.94 µM (active),12.6 µM (active) and 10 µM (active),10 µM (active) and 7.94 µM (active),12.6 µM (active) and 15.8 µM (active) and 7.94 µM (active),12.6 µM (active) and 15.8 µM (active) and 10 µM (active),10 µM (active) and 12.6 µM (active),7.94 µM (active) and 12.6 µM (active),15.8 µM (active) and 10 µM (active),10 µM (active) and 12.6 µM (active) and 7.94 µM (active)
O=C(O)C(Cl)(Cl)Cl,inactive,inactive,inactive,inactive,inactive,inactive,inactive,inactive,inactive,inactive,inactive,inactive,inactive,inactive,inactive,inactive,inactive,inactive,inactive,inactive
C[C@H]1CCC[C@H](O)CCCCCc2cc(O)cc(O)c2C(=O)O1,inactive,inactive,inactive,inactive,inactive,inactive,inactive,inactive,inactive,inactive,inactive,inactive,inactive,inactive,inactive,inactive,inactive,inactive,inactive,inactive
CC(C)Nc1ccc(Nc2ccccc2)cc1,31.6 µM (active),31.6 µM (active),31.6 µM (active),25.1 µM (active),25.1 µM (active),25.1 µM (active),25.1 µM (active),39.8 µM (active),50.1 µM (active),25.1 µM (active),25.1 µM (active),25.1 µM (active),39.8 µM (active),25.1 µM (active),25.1 µM (active),39.8 µM (active),31.6 µM (active),20 µM (active),25.1 µM (active),15.8 µM (active)
ClC(Cl)(Cl)Cl,inactive,inactive,inactive,inactive,inactive,inactive,inactive,inactive,inactive,inactive,inactive,inactive,inactive,inactive,inactive,inactive,inactive,inactive,inactive,inactive
O=Cc1ccco1,inactive,inactive,inactive,inactive,inactive,inactive,inactive,inactive,inactive,inactive,inactive,inactive,inactive,inactive,inactive,inactive,inactive,inactive,inactive,inactive
O=C/C=C/c1ccccc1,inactive,inactive,inactive,inactive,inactive,inactive,inactive,inactive,inactive,inactive,inactive,inactive,inactive,inactive,inactive,inactive,inactive,inactive,inactive,inactive
CC(C)(C)c1cc(O)ccc1O,50.1 µM (active),,50.1 µM (active),50.1 µM (active),50.1 µM (active),50.1 µM (active),50.1 µM (active),inactive,inactive,inactive,,inactive,inactive,50.1 µM (active),50.1 µM (active),,,50.1 µM (active),50.1 µM (active),50.1 µM (active) and 39.8 µM (active)
Clc1ccccc1Cl,inactive,inactive,inactive,inactive,inactive,inactive,inactive,inactive,inactive,inactive,inactive,inactive,inactive,inactive,inactive,inactive,inactive,inactive,inactive,inactive
CCCCCl,inactive,inactive,inactive,inactive,inactive,inactive,inactive,inactive,inactive,inactive,inactive,inactive,inactive,inactive,inactive,inactive,inactive,inactive,inactive,inactive
O=C1C2CC=CCC2C(=O)N1SC(Cl)(Cl)Cl (stereo not given),6.31 µM (active) and 5.01 µM (active),6.31 µM (active),5.01 µM (active) and 6.31 µM (active),3.98 µM (active),3.16 µM (active) and 5.01 µM (active),3.98 µM (active) and 5.01 µM (active),3.98 µM (active) and 5.01 µM (active),3.98 µM (active) and 7.94 µM (active),,6.31 µM (active) and 10 µM (active),7.94 µM (active) and 10 µM (active),7.94 µM (active) and 5.01 µM (active),12.6 µM (active) and 10 µM (active),2.51 µM (active) and 3.16 µM (active),2.51 µM (active) and 5.01 µM (active),5.01 µM (active) and 6.31 µM (active),5.01 µM (active) and 7.94 µM (active),3.98 µM (active) and 7.94 µM (active),3.16 µM (active) and 5.01 µM (active),2 µM (active) and 3.98 µM (active)

# Source: PubChem BioAssay (NCATS)
